In PubChem BioAssay (NCI):
This is part of a sample that, as a whole, favours compounds with a hit. Of some 79,000 tested, about 15% had one in any assay. The source made the active and inactive calls. No stated cut-off is given here; in the data, active means growth inhibition above about 70%; inactive means the rest.

What was measured:
[1] = NCI Yeast Anticancer Drug Screen. Data for the wt2 strain (AID 169);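 further: 0% = growth of vehicle-treated yeast cultures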; settings: S. cerevisiae wt2 strain growth inhibition, hits give high values
In short: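 Growth of compound-treated yeast is measured and expressed as inhibition relative to vehicle-only controls.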

[2] = NCI Yeast Anticancer Drug Screen. Data for the mlh1 strain (AID 171);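 further: 0% = growth of vehicle-treated control cultures of the same strain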; settings: S. cerevisiae mlh1 strain growth inhibition, hits give high values
In short: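 Test agents were incubated with yeast bearing a defined DNA damage repair or cell cycle control alteration; values are growth inhibition normalised to vehicle-treated cultures.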

[3] = NCI Yeast Anticancer Drug Screen. Data for the mlh1 rad18 strain (AID 175); settings: S. cerevisiae mlh1 rad18 strain growth inhibition, hits give high values
In short: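 A repair-deficient yeast strain is exposed to test compound, and growth is scored relative to vehicle-treated controls.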

[4] = NCI Yeast Anticancer Drug Screen. Data for the rad18 strain (AID 177); settings: S. cerevisiae rad18 mutant growth inhibition, hits give high values
In short: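 DNA-repair-defective yeast; compound treatment; growth inhibition scored against vehicle.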

[5] = NCI Yeast Anticancer Drug Screen. Data for the rad52 strain (AID 147);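 further: 0% = growth of vehicle-treated control cultures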; settings: S. cerevisiae rad52 mutant growth inhibition, hits give high values
In short: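 Growth of repair-deficient yeast cells was compared between compound-treated and vehicle-treated cultures to give percent inhibition.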

[6] = NCI Yeast Anticancer Drug Screen. Data for the wt1 strain (AID 149);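 further: 0% = growth of vehicle-treated wt1 cultures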; settings: S. cerevisiae wt1 strain (SPY 50644) growth inhibition, hits give high values
In short: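 Vehicle-normalised growth inhibition; strain wt1; compound exposure.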

[7] = NCI Yeast Anticancer Drug Screen. Data for the rad50EPP+ strain (AID 151);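 further: 0% = growth of vehicle-treated control cultures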; settings: S. cerevisiae rad50 mutant strain, hits give high values
In short: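 Measured: growth inhibition of rad50EPP+ yeast. Reference: vehicle-treated controls. Screen uses strains with defined genetic alterations in DNA damage repair or cell cycle control.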

[8] = NCI Yeast Anticancer Drug Screen. Data for the mgt1 strain (AID 153); settings: S. cerevisiae mgt1 mutant growth inhibition, hits give high values
In short: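 Compounds were applied to mgt1 mutant yeast, and growth was then compared against vehicle-treated control cultures to give percent inhibition.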

[9] = NCI Yeast Anticancer Drug Screen. Data for the rad50 strain (AID 155);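 further: 0% = growth of vehicle-only cultures of the same strain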; settings: S. cerevisiae rad50 strain growth inhibition, hits give high values
In short: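 A DNA repair-deficient yeast mutant serves as the test organism; compound-induced growth inhibition is calculated against vehicle-treated cells.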

[10] = NCI Yeast Anticancer Drug Screen. Data for the mec2-1 strain (AID 157); settings: S. cerevisiae mec2-1 strain, hits give high values
In short: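 Compounds were applied to mec2-1 yeast cells. Their growth was then compared with that of vehicle-treated cultures to give growth inhibition.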

[11] = NCI Yeast Anticancer Drug Screen. Data for the rad14 strain (AID 159);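 further: 0% = growth of vehicle-treated control cultures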; settings: S. cerevisiae rad14 strain growth inhibition, hits give high values
In short: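 Vehicle-treated cultures served as the baseline for growth inhibition of a DNA repair-mutant yeast strain exposed to each compound.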

[12] = NCI Yeast Anticancer Drug Screen. Data for the sgs1 mgt1 strain (AID 161);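 further: 0% = growth of cultures given vehicle only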; settings: S. cerevisiae sgs1 mgt1 strain, hits give high values
In short: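 Compounds are added to genetically altered yeast, and growth is compared with cultures given vehicle alone to give percent inhibition.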

[13] = NCI Yeast Anticancer Drug Screen. Data for the CLN2oe strain (AID 163);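 further: 0% = growth of vehicle-only control cultures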; settings: S. cerevisiae CLN2oe strain, hits give high values
In short: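 Cells of an engineered yeast line with disturbed cell-cycle regulation are treated with compound. Inhibition of growth is then calculated relative to the vehicle-treated reference.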

[14] = NCI Yeast Anticancer Drug Screen. Data for the cln2 rad14 strain (AID 165);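 further: 0% = growth equal to vehicle treated cultures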; settings: S. cerevisiae cln2 rad14 strain, hits give high values
In short: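 Strain: cln2 rad14 yeast, altered in cell cycle control and DNA damage repair. Read-out: growth inhibition vs vehicle.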

[15] = NCI Yeast Anticancer Drug Screen. Data for the bub3 strain (AID 167); settings: S. cerevisiae bub3 mutant strain, hits give high values
In short: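 Inhibition values come from growth of compound-treated mutant yeast normalised to vehicle-treated controls.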

[16] = NCI Yeast Anticancer Drug Screen. Data for the sgs1 strain (AID 173);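 further: 0% = growth of vehicle-only control cultures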; settings: S. cerevisiae sgs1 mutant, hits give high values
In short: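 Strain with an altered DNA repair or cell cycle pathway exposed to compound. Growth then measured. Value = inhibition versus vehicle control.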

[17] = at 5.0 µM (retest, dose inferred, filed as 0.5)
[18] = at 50.0 µM (retest, dose inferred, filed as 5.0)

Measured: growth inhibition

Fc1ccc(NC(=S)SCc2ccc3c(c2)OCO3)cc1F
inactive: [1]; at 1.2 µM -2% | [1]; at 3.7 µM 19% | [1]; at 11.0 µM 58% | [2]; at 1.2 µM -29% | [2]; at 3.7 µM -28% | [2]; at 11.0 µM 53% | [3]; [17] 6% | [4]; at 1.2 µM 20% | [4]; at 3.7 µM 34%
active: [1]; at 33.0 µM 99% | [1]; at 100.0 µM 94% | [2]; at 33.0 µM 99% | [2]; at 100.0 µM 96% | [3]; [18] 98% | [3]; at 50.0 µM 90.5% | [4]; at 11.0 µM 73% | [4]; at 33.0 µM 100% | [4]; at 100.0 µM 98%

CN(C)c1ccc(Sc2ccc3nc(N)nc(N)c3c2)cc1
inactive: [5]; at 1.2 µM 9% | [5]; at 3.7 µM 28% | [5]; at 11.0 µM 31% | [5]; at 33.0 µM 27% | [5]; at 100.0 µM 51% | [6]; at 1.2 µM 15% | [6]; at 3.7 µM 12% | [6]; at 11.0 µM 10% | [6]; at 33.0 µM -7% | [6]; at 100.0 µM -5% | [7]; at 1.2 µM 15% | [7]; at 3.7 µM 30% | [7]; at 11.0 µM 24% | [7]; at 33.0 µM 30% | [7]; at 100.0 µM 28% | [8]; at 1.2 µM -5% | [8]; at 3.7 µM 2% | [8]; at 11.0 µM -4% | [8]; at 33.0 µM -11% | [8]; at 100.0 µM 7% | [9]; at 1.2 µM -18% | [9]; at 3.7 µM 7% | [9]; [17] 41% | [9]; at 11.0 µM 8% | [9]; at 33.0 µM 5% | [9]; [18] 41% | [9]; at 50.0 µM 60% | [9]; at 100.0 µM 40% | [10]; at 1.2 µM -28% | [10]; at 3.7 µM -28% | [10]; [17] 28% | [10]; at 11.0 µM -4% | [10]; at 33.0 µM 13% | [10]; at 100.0 µM 55% | [11]; at 1.2 µM -15% | [11]; at 3.7 µM -4% | [11]; at 11.0 µM -9% | [11]; at 33.0 µM -14% | [11]; at 100.0 µM 5% | [12]; [17] 29% | [12]; [18] 67% | [12]; at 50.0 µM 60% | [13]; at 1.2 µM 17% | [13]; at 3.7 µM 8% | [13]; at 11.0 µM 17% | [13]; at 33.0 µM -11% | [13]; at 100.0 µM 18% | [14]; [17] 24% | [14]; [18] 6% | [14]; at 50.0 µM 25.4% | [15]; at 1.2 µM -17% | [15]; at 3.7 µM -11% | [15]; [17] 27% | [15]; at 11.0 µM -20% | [15]; at 33.0 µM -17% | [15]; [18] 43% | [15]; at 50.0 µM 21.9% | [15]; at 100.0 µM -9% | [1]; at 1.2 µM -4% | [1]; at 3.7 µM -1% | [1]; at 11.0 µM 9% | [1]; at 33.0 µM 7% | [1]; at 100.0 µM 1% | [2]; at 1.2 µM -4% | [2]; at 3.7 µM -8% | [2]; at 11.0 µM -16% | [2]; at 33.0 µM -9% | [2]; at 100.0 µM 18% | [3]; [17] 34% | [3]; [18] 34% | [3]; at 50.0 µM 51.8% | [4]; at 1.2 µM 3% | [4]; at 3.7 µM -17% | [4]; at 11.0 µM -12% | [4]; at 33.0 µM -17% | [4]; at 100.0 µM 11%
active: [10]; [18] 80% | [10]; at 50.0 µM 89.3%

O=C(OCCN1CCCCCC1)C(c1ccsc1)C1CCCCC1 (centres undefined)
inactive: [5]; at 1.2 µM 15% | [5]; at 3.7 µM 14% | [5]; at 11.0 µM 50% | [5]; at 33.0 µM 57% | [5]; at 100.0 µM 50% | [6]; at 1.2 µM -67% | [6]; at 3.7 µM 13% | [6]; at 11.0 µM 16% | [6]; at 33.0 µM 19% | [6]; at 100.0 µM 19% | [7]; at 1.2 µM -1% | [7]; at 3.7 µM -1% | [7]; at 11.0 µM -1% | [7]; at 33.0 µM 0% | [7]; at 100.0 µM 2% | [8]; at 1.2 µM 8% | [8]; at 3.7 µM 21% | [8]; at 11.0 µM 34% | [8]; at 33.0 µM 36% | [8]; at 100.0 µM 37% | [9]; at 1.2 µM 11% | [9]; at 3.7 µM 17% | [9]; [17] 13% | [9]; at 11.0 µM 25% | [9]; at 33.0 µM 29% | [9]; [18] 39% | [9]; at 100.0 µM 46% | [10]; at 1.2 µM 3% | [10]; at 3.7 µM 10% | [10]; [17] -5% | [10]; at 11.0 µM 17% | [10]; at 33.0 µM 27% | [10]; [18] 13% | [10]; at 50.0 µM 33.4% | [10]; at 100.0 µM 32% | [11]; at 1.2 µM 35% | [11]; at 3.7 µM 36% | [11]; at 11.0 µM 40% | [11]; at 33.0 µM 43% | [11]; at 100.0 µM 52% | [12]; [17] 4% | [12]; [18] 55% | [13]; at 1.2 µM 10% | [13]; at 3.7 µM 32% | [13]; at 11.0 µM 51% | [13]; at 33.0 µM 57% | [14]; [18] 49% | [14]; at 50.0 µM 63.5% | [15]; at 1.2 µM 4% | [15]; at 3.7 µM 14% | [15]; [17] 61% | [15]; at 11.0 µM 37% | [15]; at 33.0 µM 58% | [2]; at 1.2 µM 8% | [2]; at 3.7 µM 21% | [2]; at 11.0 µM 24% | [2]; at 33.0 µM 29% | [2]; at 100.0 µM 35% | [16]; at 1.2 µM 17% | [16]; at 3.7 µM 29% | [16]; at 11.0 µM 34% | [16]; at 33.0 µM 31% | [16]; at 100.0 µM 40% | [3]; [17] 2% | [3]; [18] 33% | [4]; at 1.2 µM 7% | [4]; at 3.7 µM 18% | [4]; at 11.0 µM 34% | [4]; at 33.0 µM 34% | [4]; at 100.0 µM 43%
active: [9]; at 50.0 µM 81.9% | [12]; at 50.0 µM 84% | [13]; at 100.0 µM 72% | [14]; [17] 81% | [15]; [18] 88% | [15]; at 50.0 µM 83% | [15]; at 100.0 µM 79% | [3]; at 50.0 µM 79.4%
